A3A deaminase = inhibitors of human APOBEC3A DNA deaminase. inhibition, % at 20 µM. AID 493011. P31941. 330,000 compounds, 0.41% hits. recombinant A3A, FAM/TAMRA ssDNA deamination fluorescence;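 active = at least 40% inhibition at 20 µM here, with at most 30% in a related deaminase screen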;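 note: plate controls were A3A with DMSO for no effect and wells lacking A3A enzyme for full effect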
APOBEC3G inh = inhibitors of human APOBEC3G DNA deaminase; 330,000 compounds, 0.28% hits; recombinant A3G, ssDNA deamination FAM/TAMRA fluorescence; inhibition, % at 20 µM; Q9HC16;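 active = inhibition of at least 40% at 20 µM, with no more than 30% in the related APOBEC3A deaminase screen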;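 note: plate controls were DMSO wells with A3G for no effect and wells lacking A3G enzyme for full effect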
AHR act = activators of human aryl hydrocarbon receptor. AHR-responsive luciferase reporter cells, luminescence. P35869. activation, % at 5 µM. 320,000 compounds, 2.5% hits; in the data active = activation above about 47%;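 note: 0% = vehicle wells and 100% = reference agonist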
NTR1 ag = NTR1 (human) agonism; 330,000 compounds, 0.17% hits; P30989; AID 493036; activation, % at 20 µM; NTR1-U2OS beta-arrestin-GFP spot imaging, agonist mode;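 active = activation at or above 40% of the spot to cytoplasm intensity ratio, with at least 20 cells analyzed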;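 note: 0% = DMSO without peptide and 100% = 100 nM NTR1 peptide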
Target sequence (P30989 whole entry, looked up): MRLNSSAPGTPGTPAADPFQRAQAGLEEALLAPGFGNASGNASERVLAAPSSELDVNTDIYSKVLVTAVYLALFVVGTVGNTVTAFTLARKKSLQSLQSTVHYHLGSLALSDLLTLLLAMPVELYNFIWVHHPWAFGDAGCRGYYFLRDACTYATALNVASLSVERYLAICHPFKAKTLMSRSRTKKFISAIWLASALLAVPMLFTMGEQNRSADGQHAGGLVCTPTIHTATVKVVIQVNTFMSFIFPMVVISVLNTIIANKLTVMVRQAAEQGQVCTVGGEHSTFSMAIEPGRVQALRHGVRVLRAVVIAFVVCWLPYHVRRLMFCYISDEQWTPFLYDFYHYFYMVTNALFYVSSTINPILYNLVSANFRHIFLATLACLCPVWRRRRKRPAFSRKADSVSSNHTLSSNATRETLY
AHR act confirm = human AHR activation, confirmation | shares compounds with AHR act | human cells, AHR-responsive luciferase reporter, luminescence | activation, % at 9 µM | 2,300 compounds, 87% hits | AID 2845; in the data active = activation above about 49%;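 note: HepG2 hepatoma cells carrying a DRE-driven firefly luciferase reporter; 0% = vehicle wells and 100% = reference agonist wells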
PXR act counter = PXR activation, counter-screen for AHR activators. cell-based PXR reporter, luciferase luminescence. 2,300 compounds, 88% hits. shares compounds with AHR act. AID 434939. activation, % at 11.6 µM; in the data active = activation above about 11%;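 note: human hepatoma DPX-2 cells expressing full-length human PXR; 0% = DMSO and 100% = reference agonist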
* = called active by the depositor. Most compounds without a hit are left out; they make up all but 3.2% or so of the library.

What do the screens show for `Cc1ccc(F)c(NC(=S)Nc2cccc3ccccc23)c1`?
A3A deaminase: -5.9; APOBEC3G inh: 0.8; AHR act: 94.4*; NTR1 ag: 2.2; AHR act confirm: 9.1; PXR act counter: 106.4*

How did O=C1C(Cl)=C(N2CCOCC2)C(=O)N1CCc1ccccc1 do in these assays?
A3A deaminase: -1.2; APOBEC3G inh: -4.6; AHR act: 92.1*; NTR1 ag: 1.1; AHR act confirm: 116.7*; PXR act counter: 16.2*

Results for O=C(N/N=C/c1ccc([N+](=O)[O-])o1)c1cc(-c2ccc(-c3ccccc3)cc2)nc2ccccc12 ?
A3A deaminase: 5.5; APOBEC3G inh: -1.6; AHR act: 127.7*; NTR1 ag: 2.8; AHR act confirm: 43.2; PXR act counter: 25.4*

Results for Cn1c(=O)c([N+](=O)[O-])c(NCCc2ccccc2)c2ccccc21 ?
A3A deaminase: -0.7; APOBEC3G inh: -6.0; AHR act: 81.3*; NTR1 ag: 4.3; AHR act confirm: 89.4*; PXR act counter: 48.6*

Results for Clc1ccc(Cn2cccn2)cn1 ?
A3A deaminase: -7.8; APOBEC3G inh: -0.8; AHR act: 1.3; NTR1 ag: 0.8

How did O=C(COC(=O)c1cc(Cl)ccc1O)NCCC1=CCCCC1 do in these assays?
A3A deaminase: -3.4; APOBEC3G inh: -8.2; AHR act: -0.1; NTR1 ag: 1.6

How did CCCOc1ccc(N2CC(C(=O)NC3=NCCS3)CC2=O)cc1 (configuration not stated) do in these assays?
A3A deaminase: 3.1; APOBEC3G inh: -0.4; AHR act: 12.6; NTR1 ag: 0.8

Results for COc1ccc(NC(=O)C(OC(=O)c2cnc(C)cn2)c2ccccc2)cc1Cl (configuration not stated) ?
A3A deaminase: -3.2; APOBEC3G inh: -5.9; AHR act: 6.7; NTR1 ag: 0.9

How did CSCc1c(C(=O)Nc2ccc(N3CCOCC3)cc2)oc2ccccc12 do in these assays?
A3A deaminase: -4.9; APOBEC3G inh: -5.7; AHR act: 86.5*; NTR1 ag: 0.8; AHR act confirm: 95.5*; PXR act counter: 12.7*

How did COc1cccc(C(=O)Nc2ccc(C)cc2)c1 do in these assays?
A3A deaminase: 1.7; APOBEC3G inh: -2.1; AHR act: 10.4; NTR1 ag: 1.6

Results for CCN(CC)CCNc1nc2cc(OC)c(OC)cc2c2nc(-c3ccccc3)nn12 ?
A3A deaminase: 7.3; APOBEC3G inh: -0.7; AHR act: 90.4*; NTR1 ag: 4.4; AHR act confirm: 16.6; PXR act counter: 4.6

What do the screens show for `CCc1nc(Nc2ccccc2F)c2oc3ccccc3c2n1`?
A3A deaminase: -5.5; APOBEC3G inh: -9.3; AHR act: 94.2*; NTR1 ag: 5.2; AHR act confirm: 95.0*; PXR act counter: 42.5*

What do the screens show for `Cc1c(-c2ccc(Br)cc2)nc2ccccn12`?
A3A deaminase: 0.8; APOBEC3G inh: -6.0; AHR act: 165.2*; NTR1 ag: 3.9; AHR act confirm: 171.6*; PXR act counter: 14.5*

How did CSc1cccc(NC(=O)Nc2ccccc2C(N)=O)c1 do in these assays?
A3A deaminase: -0.5; APOBEC3G inh: -4.5; AHR act: 20.0; NTR1 ag: -0.5

Results for Cc1nc(/N=C\N(C)C)sc1C(=O)Nc1ccccc1 ?
A3A deaminase: 0.2; APOBEC3G inh: 1.5; AHR act: 108.5*; NTR1 ag: -1.3; AHR act confirm: 129.5*; PXR act counter: 10.7*

How did C#CCOCCOCCOCCNc1nc(N2CCN(C(=O)[C@H](CCCCN)n3cc(CN)nn3)CC2)nc(N2CCN(C(=O)[C@H](CCCN=C(N)N)n3cc(C(N)[C@H](C)CC)nn3)CC2)n1 (some centres not stated) do in these assays?
A3A deaminase: -1.5; APOBEC3G inh: -7.2; AHR act: -1.6; NTR1 ag: -2.4

What do the screens show for `Cc1cc(C)n(-c2nc3c(c(=O)[nH]c(=O)n3C)n2Cc2ccccc2)n1`?
A3A deaminase: -2.1; APOBEC3G inh: -1.5; AHR act: 1.1; NTR1 ag: 0.1

Results for COc1ccc(C(=O)Nc2ccccc2C(=O)N/N=C/c2ccco2)cc1 ?
A3A deaminase: 1.0; APOBEC3G inh: 4.1; AHR act: 137.4*; NTR1 ag: 1.6; AHR act confirm: 99.7*; PXR act counter: 29.2*

What do the screens show for `CC(=O)Oc1ccccc1N(C(C)=O)S(=O)(=O)c1ccc2ccccc2c1`?
A3A deaminase: -3.3; APOBEC3G inh: -3.4; AHR act: -2.8; NTR1 ag: 0.9

How did Cn1cc(S(=O)(=O)CC(=O)N2CCc3ccccc32)c2ccccc21 do in these assays?
A3A deaminase: 6.0; APOBEC3G inh: 1.7; AHR act: 6.5; NTR1 ag: 0.9
